Test [1] is described as follows: binders of probe aFSTL3 on microarray, primary screen, stem cell growth factor project, biochemical, small-molecule microarray, fluorescence 635/667 (AID 1064).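 Note: measures binding of the biotinylated anti-FSTL3 antibody to printed compounds.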 Particulars: higher = more signal.
Test [2] is described as follows: binders from COS7 lysate, DM2A8 probe, primary screen, torsin A project, cell lysate, small-molecule microarray, fluorescence 635/667 (AID 1065). The conditions noted are these: higher = more signal, COS7 lysate expressing mutant human TOR1A.
Test [3] can be described thus: binders of probe aFGF2 on microarray, primary screen, stem cell growth factor project, biochemical, small-molecule microarray, fluorescence 635/667 (AID 1067).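 Note: measures binding of biotinylated aFGF2 protein to printed compounds on slides; z-score merges feature fluorescence and signal-to-noise across triplicate slides.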 Particulars: higher = more signal.
Test [4] can be described thus: binders of probe aFGF10 on microarray, primary screen, stem cell growth factor project, biochemical, small-molecule microarray, fluorescence 635/667 (AID 1071).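 Note: score merges 667 nm spot intensity and signal to noise from triplicate slides.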 The conditions noted are these: higher = more signal.
Test [5] deals with Neurogenic locus notch homolog protein 2 (Homo sapiens) (UniProt Q04721). Description: Notch2 binders on small-molecule microarrays, primary screen, biochemical, small-molecule microarray, 635 nm fluorescence, stem cell growth factors (AID 1073). Particulars: Notch2 binding, higher = more signal.
Test [6] has as its target Pro-neuregulin-1, membrane-bound isoform (Homo sapiens) (UniProt Q02297). Nature of the test: NRG1 binders on small-molecule microarrays, primary screen, psychiatric disease protein project, biochemical, small-molecule microarray, fluorescence 635/667 (AID 1075).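 Note: score combines 667 nm spot fluorescence with signal to noise.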 Particulars: NRG1 binding, 635 nm fluorescence, higher = more signal.
In test [7] the test system is Neuregulin-1 EGF-like domain. Nature of the test: binders of neuregulin-1 EGF-like domain, primary screen, biochemical, small-molecule microarray, 635 nm fluorescence (AID 1081).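 Note: binding of the protein to compounds printed on small-molecule microarray slides.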 Particulars: small-molecule microarray binding, higher = more signal.
Test [8] can be described thus: FRG1 promoter luciferase signal modulators, primary screen, FRG1 inhibition for FSHD, cell-based, C2C12 myotubes, firefly/Renilla luciferase, luminescence (AID 1084). Particulars: higher = more signal, called active from +8 up or from −8 down.
Test [9] can be described thus: binders of probe aFST on microarray, primary screen, stem cell growth factor project, biochemical, small-molecule microarray, fluorescence 635/667 (AID 1086).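 Note: score merges 667 nm fluorescence with signal-to-noise of each printed compound spot.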 The conditions noted are these: higher = more signal.
Test [10] in a line: binders of probe aHhip on microarray, primary screen, stem cell growth factor project, biochemical, small-molecule microarray, fluorescence 635/667 (AID 1087).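 Note: score merges spot fluorescence at 667nm with spot signal to noise ratio.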 The conditions noted are these: higher = more signal.
For test [11], the system named is PRMT1 (protein arginine N-methyltransferase 1). Description: PRMT1 binders on small-molecule microarrays, primary screen, biochemical, small-molecule microarray, 635 nm fluorescence (AID 1088).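 Note: binding of Prmt1 protein to compounds spotted on small-molecule microarray slides.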 Particulars: small-molecule microarray binding, higher = more signal.
Test [12] in a line: yeast growth modulation, basal conditions, primary screen, YJM789 clinical isolate, OD600, 24 h (AID 1089).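 Note: growth of clinical yeast isolate S. cerevisiae YJM 789 seeded 1000 cells per well; test concentration not given here.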 The conditions noted are these: S. cerevisiae YJM789 growth, higher = more signal, called active from +8 up or from −8 down.
Test [13] is described as follows: fission yeast growth modulation, primary screen, strain 972, OD600, 24 h, no modulator (AID 1090).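 Note: basal condition with compound alone and no growth modifier present; test concentration not given here.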 Particulars: S. pombe 972 growth, higher = more signal, called active from +8 up or from −8 down.
Test [14] is described as follows: S. cerevisiae growth modulation with rapamycin, primary screen, strain BY4716, OD600, 96 h (AID 1091). Note: test concentration not given here. Particulars: higher = more signal, called active from +8 up or from −8 down.
Test [15] addresses Torsin-1A-interacting protein 2 (Homo sapiens) (UniProt Q8NFQ8). Nature of the test: LULL1 binders on small-molecule microarray, primary screen, cell lysate, human LULL1 lysate, 635/667 nm fluorescence (AID 1092).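 Note: score merges per-feature 667 nm fluorescence with signal-to-noise.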 The conditions noted are these: hLULL1 lysate binding, 635 nm fluorescence, higher = more signal.
Test [16] in a line: E. coli growth modulation, two-sided OD650, primary screen, E. coli filamentation project, strain DRC41, 24 h (AID 1093).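 Note: MC1000 strain lacking acrAB efflux and sulA so SOS filamentation is blocked; test concentration not given here.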 The conditions noted are these: OD650, 24 h, higher = more signal, called active from +8 up or from −8 down.
The nature of test [17]: small-molecule microarray binders of probe aLefty2, primary screen, biochemical, biotinylated probe, 635/667 nm fluorescence (AID 1094).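 Note: score merges spot fluorescence near 667 nm with spot signal-to-noise ratio.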 Particulars: higher = more signal.
Test [18] deals with Noggin (protein binding on small-molecule microarray). Nature of the test: Noggin binders on small-molecule microarray, primary screen, biochemical, 635/667 nm fluorescence (AID 1095).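 Note: score merges 667 nm feature fluorescence with signal to noise over triplicate slides.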 Particulars: 635 nm fluorescence, higher = more signal.
In test [19] the target is Neurogenic locus notch homolog protein 3 (Homo sapiens) (UniProt Q9UM47). Nature of the test: NOTCH3 binders on small-molecule microarray, primary screen, biochemical, 635/667 nm fluorescence (AID 1096). The conditions noted are these: NOTCH3 binding, 635 nm fluorescence, higher = more signal.
Test [20] can be described thus: small-molecule microarray binders of probe aEGFR, primary screen, biochemical, biotinylated probe, 635/667 nm fluorescence (AID 1097).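 Note: probe is a biotinylated anti-EGFR antibody binding compounds printed on slides; score combines fluorescence near 667 nm and signal to noise of each spot.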 Particulars: higher = more signal.

Structures are written as SMILES. Active and inactive are the calls of the source.

Torsin-1A-interacting protein 2 (Homo sapiens), sequence (Q8NFQ8 whole entry, looked up): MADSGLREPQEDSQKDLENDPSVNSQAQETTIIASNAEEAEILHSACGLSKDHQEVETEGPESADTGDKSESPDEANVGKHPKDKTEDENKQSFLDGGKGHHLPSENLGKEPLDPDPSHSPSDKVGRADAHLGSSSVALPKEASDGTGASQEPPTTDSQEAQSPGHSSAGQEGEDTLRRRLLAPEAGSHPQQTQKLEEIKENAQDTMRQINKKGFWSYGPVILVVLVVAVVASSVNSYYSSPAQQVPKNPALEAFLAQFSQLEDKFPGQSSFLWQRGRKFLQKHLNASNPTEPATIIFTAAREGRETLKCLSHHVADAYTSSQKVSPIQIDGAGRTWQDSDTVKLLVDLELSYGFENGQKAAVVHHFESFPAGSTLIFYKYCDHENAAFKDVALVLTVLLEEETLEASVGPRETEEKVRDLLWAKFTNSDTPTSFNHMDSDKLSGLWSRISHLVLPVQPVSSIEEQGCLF
Neurogenic locus notch homolog protein 3 (Homo sapiens), sequence (Q9UM47 whole entry, looked up): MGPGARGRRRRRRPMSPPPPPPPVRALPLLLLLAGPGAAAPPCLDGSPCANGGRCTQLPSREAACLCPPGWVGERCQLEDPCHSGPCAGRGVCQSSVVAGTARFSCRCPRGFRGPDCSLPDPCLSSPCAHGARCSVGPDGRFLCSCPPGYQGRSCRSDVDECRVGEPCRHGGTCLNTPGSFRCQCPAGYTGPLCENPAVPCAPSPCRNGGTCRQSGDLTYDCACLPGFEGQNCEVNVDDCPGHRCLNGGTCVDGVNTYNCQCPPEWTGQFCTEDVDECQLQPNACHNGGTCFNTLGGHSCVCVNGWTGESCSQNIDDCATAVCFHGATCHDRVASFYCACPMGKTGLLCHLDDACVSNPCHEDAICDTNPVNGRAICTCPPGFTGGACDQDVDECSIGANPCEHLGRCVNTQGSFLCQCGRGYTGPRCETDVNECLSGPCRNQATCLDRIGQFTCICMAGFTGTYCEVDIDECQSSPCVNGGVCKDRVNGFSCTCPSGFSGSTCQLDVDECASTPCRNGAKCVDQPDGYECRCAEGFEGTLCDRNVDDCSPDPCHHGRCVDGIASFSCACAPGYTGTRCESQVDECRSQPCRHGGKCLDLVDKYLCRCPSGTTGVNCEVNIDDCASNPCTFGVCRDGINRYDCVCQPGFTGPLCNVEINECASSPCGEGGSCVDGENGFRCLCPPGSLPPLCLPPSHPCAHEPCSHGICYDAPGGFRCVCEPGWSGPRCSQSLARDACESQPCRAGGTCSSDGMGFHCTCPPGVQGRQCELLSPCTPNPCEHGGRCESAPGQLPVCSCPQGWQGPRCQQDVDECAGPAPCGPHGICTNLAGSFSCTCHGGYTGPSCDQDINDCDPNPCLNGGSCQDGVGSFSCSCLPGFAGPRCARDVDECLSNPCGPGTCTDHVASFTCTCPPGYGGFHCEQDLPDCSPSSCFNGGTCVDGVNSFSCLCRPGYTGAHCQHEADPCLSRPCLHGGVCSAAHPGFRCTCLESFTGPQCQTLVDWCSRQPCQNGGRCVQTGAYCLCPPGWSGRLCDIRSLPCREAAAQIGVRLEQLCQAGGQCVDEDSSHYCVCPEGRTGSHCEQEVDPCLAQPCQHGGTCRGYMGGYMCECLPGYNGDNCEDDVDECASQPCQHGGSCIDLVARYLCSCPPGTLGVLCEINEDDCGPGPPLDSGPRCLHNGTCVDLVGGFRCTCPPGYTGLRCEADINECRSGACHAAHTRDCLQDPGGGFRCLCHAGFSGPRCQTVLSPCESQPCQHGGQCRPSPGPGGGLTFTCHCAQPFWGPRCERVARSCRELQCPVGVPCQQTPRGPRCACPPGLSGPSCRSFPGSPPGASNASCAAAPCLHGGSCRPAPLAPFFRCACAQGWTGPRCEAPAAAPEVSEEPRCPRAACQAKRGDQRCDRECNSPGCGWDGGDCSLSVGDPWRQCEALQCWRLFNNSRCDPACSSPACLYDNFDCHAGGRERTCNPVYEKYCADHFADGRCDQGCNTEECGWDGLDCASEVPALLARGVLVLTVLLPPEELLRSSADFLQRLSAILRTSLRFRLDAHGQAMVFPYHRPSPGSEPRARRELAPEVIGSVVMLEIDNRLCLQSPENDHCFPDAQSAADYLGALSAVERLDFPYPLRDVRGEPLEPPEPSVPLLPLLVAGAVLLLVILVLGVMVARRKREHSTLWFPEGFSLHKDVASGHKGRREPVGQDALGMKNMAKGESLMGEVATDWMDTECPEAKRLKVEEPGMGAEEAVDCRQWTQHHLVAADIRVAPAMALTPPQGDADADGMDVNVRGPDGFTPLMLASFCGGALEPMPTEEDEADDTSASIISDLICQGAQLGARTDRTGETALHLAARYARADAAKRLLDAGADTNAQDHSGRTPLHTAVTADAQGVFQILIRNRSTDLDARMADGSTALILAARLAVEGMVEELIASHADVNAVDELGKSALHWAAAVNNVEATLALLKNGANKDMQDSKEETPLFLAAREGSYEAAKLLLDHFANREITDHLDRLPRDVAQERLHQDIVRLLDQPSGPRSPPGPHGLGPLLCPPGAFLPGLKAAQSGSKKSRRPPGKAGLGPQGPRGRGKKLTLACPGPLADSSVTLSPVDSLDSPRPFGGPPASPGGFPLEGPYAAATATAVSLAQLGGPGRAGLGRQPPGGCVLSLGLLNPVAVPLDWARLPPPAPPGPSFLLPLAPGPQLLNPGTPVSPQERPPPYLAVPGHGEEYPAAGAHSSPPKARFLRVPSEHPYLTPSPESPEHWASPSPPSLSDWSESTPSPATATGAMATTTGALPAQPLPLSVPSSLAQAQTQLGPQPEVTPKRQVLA
Pro-neuregulin-1, membrane-bound isoform (Homo sapiens), sequence (Q02297 whole entry, looked up, the tested form may be a part, canonical isoform): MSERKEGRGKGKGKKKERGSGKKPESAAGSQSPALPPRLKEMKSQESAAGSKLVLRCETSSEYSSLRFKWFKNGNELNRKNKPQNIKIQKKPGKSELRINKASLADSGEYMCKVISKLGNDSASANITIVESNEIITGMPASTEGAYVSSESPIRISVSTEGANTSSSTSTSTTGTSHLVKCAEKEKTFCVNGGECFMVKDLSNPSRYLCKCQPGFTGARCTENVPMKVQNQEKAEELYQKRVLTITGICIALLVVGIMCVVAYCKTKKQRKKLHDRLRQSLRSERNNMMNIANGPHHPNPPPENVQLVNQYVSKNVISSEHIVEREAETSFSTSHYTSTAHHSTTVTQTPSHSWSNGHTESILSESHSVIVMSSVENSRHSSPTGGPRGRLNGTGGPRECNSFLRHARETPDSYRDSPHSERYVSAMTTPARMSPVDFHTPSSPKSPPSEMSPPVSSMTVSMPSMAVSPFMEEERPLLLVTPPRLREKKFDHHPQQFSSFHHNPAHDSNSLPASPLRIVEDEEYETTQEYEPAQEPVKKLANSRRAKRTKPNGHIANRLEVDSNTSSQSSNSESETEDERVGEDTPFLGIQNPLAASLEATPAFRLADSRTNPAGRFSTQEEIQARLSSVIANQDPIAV

Consider `O=C(CS)NCCCCCCNC(=O)[C@H]1C[C@H]2C(=O)N3CCC[C@H]3C(=O)N2[C@H]1c1ccc(O)cc1`, for which the composite z-score is 0.112 in [1]; -0.0248 in test [2]; -0.0759 in test [3]; -0.15 in test [4]; -0.183 in test [5]; 0.883 in [6]. For the same compound, the composite z-score was 1.31 in test [7]; 0.416 in test [9]; 0.0749 in test [10]; 1.42 in test [11]; 2.22 in test [15]; -0.0845 in [17]. In addition, the figures for the composite z-score in test [18], in test [19] and in test [20] were 1.21, 0.905 and -0.208, respectively. Also, the z-score in test [8] is 1.04 (inactive); in test [12], -0.637 (inactive); in test [13] it was 0.0932 (inactive); in test [14], 0.369 (inactive); in test [16], -0.506 (inactive).

Take `[N-]=[N+]=NCc1ccccc1C[C@]1(C(N)=O)N=C(c2ccc(OCCCO)cc2)O[C@H]1c1ccccc1N=[N+]=[N-]`: the composite z-score in test [1] was 0.567; in [2], -0.186; in [3], -0.0085; in test [4], 0.665; in [5], 0.997; in test [6] it was 1.3. Further, the composite z-score was found to be 1.12 in test [7]; 0.93 in test [9]; 0.151 in test [10]; 1.37 in test [11]; 2.84 in [15]; 0.175 in test [17]. Further, the composite z-score in test [18] is -0.433; in [19], 0.616; in test [20] it was 0.268. Moreover, the z-score was -1.4 (inactive) in [8]; 1.22 (inactive) in test [12]; 1.29 (inactive) in test [13]; 1.39 (inactive) in test [14]; -0.0072 (inactive) in test [16].

Consider `[N-]=[N+]=NCc1ccccc1[C@@H]1OC(c2ccc(OCCCO)cc2)=N[C@]1(Cc1ccccc1)C(=O)O`, for which the composite z-score in [1] came to 0.221; in [2], 0.163; in test [3], 0.0909; in test [4] it was 1.04; in [5], 0.526; in [6], 1.57. Also, the composite z-score is 1.25 in test [7]; 0.461 in [9]; -0.0581 in [10]; 1.54 in [11]; 3.2 in test [15]; 0.0769 in [17]. For the same compound, the composite z-score in test [18] is -0.0061; in test [19], 0.315; in test [20] it was 0.271. For the same compound, the z-score in test [8] was 2.29 (inactive); in test [12], 0.452 (inactive); in test [13], -1.11 (inactive); in test [14], -0.486 (inactive); in [16] it was 0.652 (inactive).

`[N-]=[N+]=NCc1ccccc1C[C@@]1(C(=O)NCc2ccccc2)N=C(c2ccc(OCCCO)cc2)O[C@@H]1c1ccccc1CN=[N+]=[N-]`: the composite z-score in [1] turned out to be 0.705; in test [2], 0.425; in test [3], 0.107; in test [4], 0.809; in test [5] it was 0.933; in test [6], 0.926. For the same compound, the composite z-score came out at 1.05 in test [7]; 0.803 in test [9]; 0.553 in test [10]; 1.57 in [11]; 3.25 in test [15]; 0.395 in test [17]. Moreover, the composite z-score in test [18] was found to be 0.234; in [19], 0.756; in test [20], 0.0157. Also, the z-score is -1.95 (inactive) in test [8]; -1.34 (inactive) in test [12]; 0.0392 (inactive) in test [13]; 36 (active) in test [14]; 1.16 (inactive) in test [16].

For the compound `[N-]=[N+]=Nc1ccccc1[C@@H]1OC(c2ccc(OCCCO)cc2)=N[C@]1(CCS(=O)(=O)c1ccccc1)C(=O)O`, the composite z-score in [1] stood at 0.0639; in [2], 0.459; in test [3], 0.079; in [4] it was 0.839; in test [5], 1.57; in [6], 1.53. For the same compound, the composite z-score in test [7] was 0.862; in test [9], 0.912; in [10] it was 0.151; in [11], 1.56; in [15], 3.39; in test [17], -0.013. Moreover, the composite z-score turned out to be 0.61 in [18], 1.01 in [19] and 0.172 in [20]. The z-score was 3.39 (inactive) in [8]; 1.57 (inactive) in test [12]; -3.97 (inactive) in test [13]; -1.63 (inactive) in [14]; 0.777 (inactive) in test [16].

The values are drawn from PubChem BioAssay.
